Screening results as filed in PubChem BioAssay.
G9a block = G9a (human) methyltransferase inhibition. G9a H3K9 monomethylation, AlphaScreen, 2 h. Potency, µM (doses to about 102 µM), for the others: at the top dose activity, negative = inhibition, most hits filed as inhibitors. 350,000 tested, 8.8% active; further: on the % scale 0 is the no-effect control and ±100 the full control effect; nearly all actives have a fitted effect of over 75% in size
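Methyltransferase reactions run at room temperature for 2 h (20 nM enzyme, 500 nM biotin-H3K9 peptide, 20 uM SAM) after a 15 min compound preincubation; product detected by AlphaScreen beads and anti-H3K9me1 antibody.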
L3MBTL1 inh = blocks human L3MBTL1. Q9Y468. AlphaScreen L3MBTL1–H3K9me1 peptide binding. Potency, µM (titrated, usually from 57.1 µM), for inactives: at the top dose activity, negative = inhibition, most hits filed as inhibitors. 230,000 tested, 0.66% active; further: on the % scale 0 is the no-effect control and ±100 the full control effect; nearly all actives have a fitted effect of over 60% in size
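Read-out is AlphaScreen signal from streptavidin donor and nickel chelate acceptor beads (10 ug/mL final each) bridging L3MBTL1 (50 nM) and biotinylated K9-monomethylated H3(1-15) peptide (75 nM), after 30 min compound exposure at room temperature.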
BAZ2B block = BAZ2B (human) inhibition. AID 504333. AlphaScreen BAZ2B-H3K14Ac peptide displacement. Potency, µM (series often up to 114 µM), inactives show top-dose activity change, negative = inhibition, actives largely listed as inhibitors. Q9UIF8. 360,000 tested, 4.4% active; further: on the % scale 0 is the no-effect control and ±100 the full control effect; nearly all actives have a fitted effect of over 60% in size
Target sequence (Q9UIF8 whole entry, looked up): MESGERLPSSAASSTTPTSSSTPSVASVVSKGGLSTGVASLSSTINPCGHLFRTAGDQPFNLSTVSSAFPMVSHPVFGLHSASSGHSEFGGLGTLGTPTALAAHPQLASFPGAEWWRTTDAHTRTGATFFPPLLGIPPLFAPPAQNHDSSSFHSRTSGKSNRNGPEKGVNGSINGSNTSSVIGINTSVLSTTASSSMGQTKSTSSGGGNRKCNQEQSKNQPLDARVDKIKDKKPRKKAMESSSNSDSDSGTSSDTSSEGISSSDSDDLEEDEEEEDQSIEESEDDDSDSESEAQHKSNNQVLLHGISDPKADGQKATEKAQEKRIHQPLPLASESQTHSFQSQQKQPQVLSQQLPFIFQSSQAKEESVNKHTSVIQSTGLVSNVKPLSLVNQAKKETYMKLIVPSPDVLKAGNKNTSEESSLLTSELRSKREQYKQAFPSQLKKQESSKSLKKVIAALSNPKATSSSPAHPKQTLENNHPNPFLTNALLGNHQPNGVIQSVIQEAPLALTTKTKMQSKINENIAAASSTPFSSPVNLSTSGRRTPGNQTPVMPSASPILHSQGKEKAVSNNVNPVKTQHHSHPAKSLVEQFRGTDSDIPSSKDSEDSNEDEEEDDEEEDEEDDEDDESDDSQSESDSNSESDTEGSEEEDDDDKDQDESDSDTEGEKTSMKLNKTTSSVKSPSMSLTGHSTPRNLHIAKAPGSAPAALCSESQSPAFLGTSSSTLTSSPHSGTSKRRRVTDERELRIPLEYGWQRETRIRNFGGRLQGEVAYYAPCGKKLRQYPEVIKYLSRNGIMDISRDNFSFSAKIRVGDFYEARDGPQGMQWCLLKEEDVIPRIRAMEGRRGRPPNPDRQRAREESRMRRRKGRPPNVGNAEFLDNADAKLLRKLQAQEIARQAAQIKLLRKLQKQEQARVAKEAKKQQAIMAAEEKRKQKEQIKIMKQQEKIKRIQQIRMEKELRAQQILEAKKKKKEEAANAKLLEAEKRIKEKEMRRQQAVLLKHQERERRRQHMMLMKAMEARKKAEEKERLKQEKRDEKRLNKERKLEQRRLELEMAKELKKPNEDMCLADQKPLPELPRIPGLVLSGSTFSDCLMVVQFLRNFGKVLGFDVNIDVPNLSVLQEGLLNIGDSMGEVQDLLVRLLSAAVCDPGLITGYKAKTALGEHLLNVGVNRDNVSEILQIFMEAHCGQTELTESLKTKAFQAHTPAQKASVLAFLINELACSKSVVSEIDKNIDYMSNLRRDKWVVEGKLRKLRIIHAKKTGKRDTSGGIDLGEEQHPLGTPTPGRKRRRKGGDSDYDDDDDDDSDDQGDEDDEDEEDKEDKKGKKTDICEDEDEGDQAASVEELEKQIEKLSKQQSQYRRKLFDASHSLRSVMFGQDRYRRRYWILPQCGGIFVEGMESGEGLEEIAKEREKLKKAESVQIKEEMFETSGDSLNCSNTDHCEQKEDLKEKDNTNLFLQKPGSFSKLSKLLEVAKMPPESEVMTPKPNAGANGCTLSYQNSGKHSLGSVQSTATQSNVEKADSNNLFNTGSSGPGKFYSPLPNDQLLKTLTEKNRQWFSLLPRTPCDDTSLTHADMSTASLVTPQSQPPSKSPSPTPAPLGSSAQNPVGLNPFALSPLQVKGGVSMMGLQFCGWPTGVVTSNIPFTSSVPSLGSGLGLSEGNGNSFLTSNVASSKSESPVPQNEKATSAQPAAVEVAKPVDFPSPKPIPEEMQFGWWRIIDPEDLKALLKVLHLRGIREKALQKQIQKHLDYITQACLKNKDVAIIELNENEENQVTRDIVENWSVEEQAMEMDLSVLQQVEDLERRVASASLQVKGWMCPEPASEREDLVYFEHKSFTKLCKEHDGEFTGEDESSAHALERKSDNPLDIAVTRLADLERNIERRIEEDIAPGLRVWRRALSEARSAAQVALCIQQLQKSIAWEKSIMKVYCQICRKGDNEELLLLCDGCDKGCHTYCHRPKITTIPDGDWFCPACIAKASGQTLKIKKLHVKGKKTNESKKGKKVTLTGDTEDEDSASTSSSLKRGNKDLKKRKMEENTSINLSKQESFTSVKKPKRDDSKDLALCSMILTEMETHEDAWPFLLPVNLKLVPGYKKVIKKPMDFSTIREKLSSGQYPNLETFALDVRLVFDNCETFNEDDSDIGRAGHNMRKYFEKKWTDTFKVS
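In this displacement format the biotinylated H3(5-23) peptide acetylated at Lys14 serves as ligand at 50 nM, with BAZ2B at 50 nM in PBS pH 7.4 containing 0.01% Tween-20. Donor and acceptor beads are 10 ug/mL final.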
Sfp inh = inhibitors of Bacillus subtilis Sfp phosphopantetheinyl transferase; Q9F4F7; Biochemical Sfp PPTase activity, qHTS; Potency, µM, for the others: largest response in the series, negative = inhibition, hits mostly inhibitors; 310,000 tested, 3.5% active;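 further: the enzyme is Sfp with the accession as filed and its product quenches rhodamine fluorescence; 0% = enzyme reaction without inhibitor and -100% = no enzyme wells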
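After 15 min at room temperature with compound, 15 nM Sfp received 5 uM rhodamine-CoA plus 12.5 uM BHQ-2-ybbR (50 mM Hepes pH 7.6, 10 mM MgCl2). Rate came from the fluorescence difference over 30 min, ex 525/em 598 nm.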
HP1b chromo inh = inhibitors of HP1-beta chromodomain binding to methylated histone tails | P83916 | AlphaScreen HP1-beta / biotin-H3K9me3 peptide binding | Potency, µM (titrated, usually from 114 µM), inactives show at the top dose activity change, negative = inhibition, usual class: inhibitors | 390,000 tested, 0.56% active | AID 540317; further: nearly all actives have a fitted effect of over 70% in size
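HP1-beta protein (50 nM final) preincubated 30 min at room temperature with biotinylated H3(1-18)K9me3 peptide (50 nM) in PBS pH 7.4, 0.01% Tween-20, then compound added for 30 min. AlphaScreen streptavidin donor/nickel chelate acceptor beads (10 ug/mL final), 30 min dark, luminescence read.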
JMJD2A Tudor = blocks the human JMJD2A Tudor domain | O75164 | AlphaScreen JMJD2A-Tudor / H3K4me3 peptide binding | Potency, µM (titrated, usually from 114 µM), inactives show at the highest dose activity change, negative = inhibition, most hits filed as inhibitors | 390,000 tested, 4.4% active | AID 504339; further: on the % scale 0 is the no-effect control and ±100 the full control effect; nearly all actives have a fitted effect of over 50% in size
* marks the source's active call; other numbers are inactive results; ? = inconclusive; . = not tested or not shown; ! = not active in a repeat; [ ] = remark or other dose. Most compounds without a hit are left out; they make up all but 12% or so of the library. The call rests on the fitted dose curve; in most records, active means well fitted curve in the direction sought with a large enough effect; inconclusive means small, poorly fitted or top-dose-only effect, or another doubt; inactive means no such curve, though single readings can be large; an effect the other way counts as inactive or inconclusive. Potency means the concentration at half of the fitted maximal effect.

SMILES	G9a block	L3MBTL1 inh	BAZ2B block	Sfp inh	HP1b chromo inh	JMJD2A Tudor
Cc1cc(C)n2c(Nc3ccc4c(c3)OCCO4)c(-c3ccc(Cl)cc3)nc2n1	1.4%[59 µM]	.	-4.2%	.	8.9%	?
Cn1c(SCC(=O)O)nc2sc3c(c2c1=O)CCC3	-4.7%[59 µM]	3.8%	-4.7%	15.8%	26.2%	-22.3%
CCOc1cc(-c2nnc(NC(=O)C3=COCCO3)o2)cc(OCC)c1OCC	-13.0%[2.33 µM]	5.4%	-3.9%	.	46.5%	-10.3%
COC(CNC(=O)c1ccc(N2CCc3ccccc32)c([N+](=O)[O-])c1)OC	44.7µM*	-28.1%	39.8µM*	?	?	?
Cn1nccc1C(=O)N1CCCC(N2CCN(c3cccc(C(F)(F)F)c3)CC2)C1 (stereo not drawn)	?	.	-12.9%	19.3%	.	.
CCN(CC)CCCNC(=O)c1c(C)oc2ncn(CC(C)C)c(=O)c12	-25.1%[59 µM]	.	9.0%[57.1 µM]	.	15.6%	-10.0%
O=c1cnc(-c2ccc(Cl)cc2)cn1O	2.1%	-12.4%	?	-4.1%	1.3%	89.1µM*
Cc1cc(/C=N/n2cnnc2)c(O)c([N+](=O)[O-])c1	-0.5%[59 µM]	-10.0%	?	-3.8%	4.2%	-7.3%
CCCCC(=O)Nc1ncc(S(=O)(=O)c2ccc([N+](=O)[O-])cc2)s1	.	.	-6.1%	-1.6%	39.5%	-12.4%
COc1cccc(Cn2c(C)c(CNCc3ccccc3Cl)c(C(=O)O)c2C)c1	-4.1%[59 µM]	.	-13.6%	.	14.5%	-8.1%
Cn1cnc(S(=O)(=O)N2CCCC(C(=O)Nc3ccc(OC(F)(F)F)cc3)C2)c1 (stereo not drawn)	10.1%[59 µM]	.	-3.9%	.	24.7%	-4.0%
CCC1CCCCN1C(=O)Cn1c(=O)n(CCCCCC(=O)NCc2ccccc2Cl)c(=O)c2sccc21 (stereo not drawn)	-4.5%[59 µM]	.	-2.5%	.	10.6%	-17.7%
O=C(Nc1c2ccccc2nc2ccccc12)C(Cl)(Cl)Cl	44.7µM*	10.6%	10.5%	-11.8%	46.9%	12.9%
COc1ccc(C2C(C(C)=O)=C(O)C(=O)N2CCCn2ccnc2)cc1 (stereo not drawn)	-1.4%[0.0925 µM]	4.2%	?	0.7%	13.9%	89.1µM*
CC(C)c1cnc2c(c1SCC(=O)c1ccc(Cl)cc1)c(=O)n(C)c(=O)n2C	-9.4%[59 µM]	.	-4.4%	.	14.3%[57 µM]	-27.3%
CC1=CC(C)(C)n2c(O)c(N=N)c3c(C)c(C)cc1c32	-9.6%[12.7 µM]	-17.0%	35.5µM*	-2.9%	?	?
CC(=O)NC1=NN(C(C)=O)C2(S1)C(=O)N(C(C)C)c1ccc(C)cc12 (stereo not drawn)	50.1µM*	5.7%	1.3%	-0.2%	3.4%	0.6%
CCc1ccc(CNC(=O)c2cnc3sc(N4CCOCC4)nn3c2=O)cc1	4.5%[59 µM]	.	0.2%	.	31.4%	-1.7%
Cc1nc2ccccn2c1-c1csc(Nc2cccc(C(=O)O)c2)n1	44.7µM*	.	-10.4%	79.4µM*	10.5%	-19.7%
COC(=O)c1ccccc1NCCO	1.8%[12.7 µM]	.	-8.7%	11.2%	22.1%	-8.7%
CN(C)S(=O)(=O)c1cccc(NC(=O)CNCc2ccccn2)c1	.	-23.7%	20µM*	?	22.9%	28.2µM*
Cc1ccc(-c2ccc(CCC(=O)O)n2NC(=O)c2cccs2)cc1	?	39.8µM*	11.2µM*	12.3%	9.5%	-15.8%
CCN(CC)S(=O)(=O)c1ccc(NCc2ccccn2)nc1	28.2µM*	.	?	4.8%	13.1%	70.8µM*
CC1(C)CC(=O)C(C=NCCN2CCN(C3CC(=O)N(c4cccc(Br)c4)C3=O)CC2)=C(O)C1 (stereo not drawn)	70.8µM*	-1.8%	-15.0%	13.7%	31.6%	-18.8%
Cc1cc([N+](=O)[O-])ccc1NC(c1nnc(-c2ccccc2)o1)c1ccccc1F (stereo not drawn)	-8.8%[59 µM]	.	-28.3%	.	25.0%	-24.3%
SMILES	G9a block	L3MBTL1 inh	BAZ2B block	Sfp inh	HP1b chromo inh	JMJD2A Tudor
Fc1ccc(NC(=S)Nc2cccc3ccccc23)cc1	79.4µM*	-7.5%	?	-23.1%	1.0%	-23.9%
Cc1cc(C)c(NC(=O)Cn2c(=O)nc(-c3ccccc3)c3cc(Cl)ccc32)c(C)c1	-1.8%[59 µM]	.	-5.8%	.	-3.8%	-17.9%
CCOC(=O)Cc1c[nH]c(=S)[nH]c1=O	-8.6%[2.33 µM]	14.3%	-8.5%	79.4µM*	14.4%[57 µM]	?
C[C@H](NC[C@H](O)CP(=O)(O)Cc1ccccc1)c1ccc(Cl)c(Cl)c1	-4.8%[59 µM]	.	.	89.1µM*!	.	.
O=c1[nH]c(=S)c2[nH]cnc2[nH]1	.	.	.	.	3.9%[57 µM]	-10.8%[57.1 µM]
CC(C)Oc1ccc(C(=O)Nc2nnc(C3=COCCO3)o2)cc1	6.8%	-18.9%	?	.	34.8%	?
CCOC(=O)c1cc2c(N)c(C(=O)c3cc(C#N)c(SC)nc3C)sc2nc1C	44.7µM*	3.4%	7.4%	39.8µM*	19.8%	-9.9%
COc1ccc(N2CCN(S(=O)(=O)c3ccc(-n4cnnn4)c(C)c3)CC2)cc1	7.08µM*	-3.3%	-12.1%	0.5%	20.9%	-16.6%
N#Cc1c(NC2CCCCC2)nc(-c2ccco2)c2c1CCCC2	-10.6%[12.7 µM]	.	7.3%	?	29.4%	53.2%
Cc1cc(C(=O)COc2ccc(Cl)cc2Br)c(C)n1C	-50.4%	-26.7%	-36.5%	-1.6%	?	?
O=c1oc2cc(O)ccc2cc1-c1nc2c(s1)CCc1ccccc1-2	55.3%[59 µM]	29.4%	32.0%	56.2µM*	77.1%	51.7%
O=c1[nH]c2ccc(NC(=S)Nc3ccccc3Cl)cc2[nH]1	14.1µM*	.	-3.9%	50.1µM*	0.8%	-5.6%
O=C(Nc1cccc(C(F)(F)F)c1)c1ccc2snnc2c1	3.9%[59 µM]	.	4.0%	.	33.6%	2.7%
OC(COc1ccccc1)CN1CCN(c2ccccc2)CC1 (stereo not drawn)	.	.	.	.	29.4%	-17.1%
COc1cc(CN2CCN(C(O)(c3ccccc3)c3ccccc3)CC2)cc(OC)c1OC	.	-0.8%	?	-6.3%	-13.4%	25.1µM*
O=[N+]([O-])c1cc(C(F)(F)F)cc([N+](=O)[O-])c1NCc1cccnc1	50.1µM*	-8.2%	-27.8%	0.4%	-19.5%	-33.2%
CCCCCCCCCCC(CO)CCCCCCCC (stereo not drawn)	40.0%[59 µM]	.	.	24.2%	.	.
COc1ccc(N(C(=O)c2cccc(C)c2)S(=O)(=O)c2ccc(C)cc2)cc1	3.4%[59 µM]	.	4.7%	.	46.9%	-5.6%
O=C(NCc1ccc2c(c1)CCN2C(=O)c1ccccc1)c1ccco1	4.2%[59 µM]	.	-3.1%	.	23.1%	-5.0%
CC(=O)Nc1nc(-c2ccc3c(c2)CCN3S(C)(=O)=O)cs1	.	-8.2%	?	56.2µM*	-15.2%	-16.3%
